Bioassay records as filed in PubChem BioAssay.
TDP1 cell noCPT: qHTS for Inhibitors of human tyrosyl-DNA phosphodiesterase 1 (TDP1): qHTS in cells in absence of CPT | DT40 Tdp1-/- hTDP1 cells, no CPT, ATP luminescence, 48 h | Potency, µM (highest dose often 46.2 µM), for inactives: at the top dose activity change, negative = growth inhibition, hits mostly inhibitors | actives 15% (n = 420,000); further: nearly all actives have a fitted effect of over 55% in size
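Cells were dispensed at 400 per well, compounds added by pin tool, plates incubated ≥48 hr at 37 °C, then CellTiter-Glo added for 30 min at room temperature before luminescence reading. Line: DT40 Tdp1-/- complemented with hTDP1; camptothecin omitted.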
TDP1 inh: inhibitors of human tyrosyl-DNA phosphodiesterase TDP1; recombinant TDP1, AlphaScreen DNA substrate cleavage; Potency, µM (doses to about 130 µM), for inactives: at the top dose activity change, negative = inhibition, usual class: inhibitors; actives 0.28% (n = 350,000); AID 485290; further: nearly all actives have a fitted effect of over 40% in size
Target sequence (Q9NUW8 whole entry, looked up): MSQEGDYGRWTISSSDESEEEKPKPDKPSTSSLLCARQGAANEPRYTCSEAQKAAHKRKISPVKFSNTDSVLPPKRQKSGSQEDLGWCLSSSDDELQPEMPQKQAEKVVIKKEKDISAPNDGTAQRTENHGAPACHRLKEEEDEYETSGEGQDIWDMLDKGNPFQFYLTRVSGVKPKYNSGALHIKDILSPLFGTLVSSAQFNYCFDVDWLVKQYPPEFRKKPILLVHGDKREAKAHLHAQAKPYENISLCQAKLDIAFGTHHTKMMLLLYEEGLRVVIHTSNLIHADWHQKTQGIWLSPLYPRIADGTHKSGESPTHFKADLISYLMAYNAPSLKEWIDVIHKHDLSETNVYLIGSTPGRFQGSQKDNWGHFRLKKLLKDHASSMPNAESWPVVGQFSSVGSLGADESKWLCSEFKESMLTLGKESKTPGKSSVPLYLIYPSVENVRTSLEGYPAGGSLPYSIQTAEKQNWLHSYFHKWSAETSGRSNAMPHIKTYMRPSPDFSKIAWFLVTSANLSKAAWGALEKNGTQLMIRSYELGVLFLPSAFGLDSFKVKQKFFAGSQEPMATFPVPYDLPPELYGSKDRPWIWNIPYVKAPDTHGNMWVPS
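Steps: enzyme plus compound, 15 min RT; add biotin/phosphotyrosine-FITC oligonucleotide (15 nM final), react 5 min; add donor/acceptor beads (10 ug/ml final), 10 min; read AlphaScreen. Tdp1 at 1 nM final.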
DT40 TDP1 CPT: DT40-hTDP1 cell growth loss with CPT; chicken DT40 Tdp1-/-;hTDP1 cells + 20 nM CPT, ATP luminescence, 48 h; actives 12% (n = 420,000); Potency, µM (doses to about 46.2 µM), without a hit: top-dose activity change, negative = growth inhibition, actives largely listed as inhibitors; further: nearly all actives have a fitted effect of over 55% in size
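Cell growth measured by CellTiter-Glo luminescence after a minimum 48 h, 37 C compound exposure with 20 nM CPT in Tdp1-knockout DT40 cells stably expressing hTDP1, seeded 400/well; qHTS titration format.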
VP16 counter: Gal4-VP16 reporter inhibition counter-screen; actives 3.5% (n = 310,000); Drosophila S2 Gal4-VP16 UAS-luciferase, luminescence, 20 h; Potency, µM (series often up to 53.6 µM), for inactives: at the highest dose activity, negative = inhibition, usual class: inhibitors;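 further: Gal4-VP16 expression switched on by copper sulfate through the metallothionein promoter; nearly all actives have a fitted effect of over 50% in size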
RORg inh: blocks mouse ROR gamma transcriptional activity; AID 2551; P51450; Drosophila S2 Gal4-RORgamma UAS-luciferase reporter, 20 h; actives 5.4% (n = 310,000); Potency, µM (doses to about 53.6 µM), for inactives: top-dose activity change, negative = inhibition, usual class: inhibitors; further: nearly all actives have a fitted effect of over 60% in size
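Schneider cells (Drosophila), stable Gal4 DBD–ROR gamma + UAS-luc; 1 hr cmpd preincubation; Cu2+ induction 700 uM final; 20 hr ambient; luminescence.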
The depositor's hits bear a star; [ ] = remark or other dose. Hits are enriched below; roughly 19% of the tested compounds scored in any of these assays. The call rests on the fitted dose curve; in most records, active means well fitted curve in the direction sought with a large enough effect; inconclusive means small, poorly fitted or top-dose-only effect, or another doubt; inactive means no such curve, though single readings can be large; an effect the other way counts as inactive or inconclusive. On the % scale 0 is the no-effect control and ±100 the full control effect; potency means the concentration at half of the fitted maximal effect.

For COC(=O)c1ccc2c(=O)n(Cc3ccco3)c(SCC(=O)Nc3ccc(C)c(Cl)c3)nc2c1 the results were TDP1 cell noCPT 21µM*, TDP1 inh 1%, DT40 TDP1 CPT 10µM*, VP16 counter 0% and RORg inh -3%.
For O=C(Nc1ccc(S(=O)(=O)NCc2ccco2)cc1)c1ccc2ccccc2n1 the results were TDP1 cell noCPT 21µM*, TDP1 inh 0%, DT40 TDP1 CPT inconclusive, VP16 counter -10% and RORg inh -16%.
For Cc1ccccc1NC(=O)COC(=O)CNC(=O)c1sc2ccccc2c1Cl the results were TDP1 cell noCPT -2%, TDP1 inh 6%, DT40 TDP1 CPT -7%, VP16 counter 4% and RORg inh -5%.
Nc1ccc2ncccc2c1 was read as TDP1 cell noCPT -13%, TDP1 inh 0%, DT40 TDP1 CPT -17%, VP16 counter -11% and RORg inh -32%.
Screening Cc1cc(C)c2c3c(oc2n1)C(=O)N(c1cccc(Cl)c1)CC(=O)N3 returned TDP1 cell noCPT inconclusive, DT40 TDP1 CPT 6%, VP16 counter -3% and RORg inh -1%.
`COc1ccccc1NC(=O)CN1C(=O)C(c2ccc(F)cc2)=NC12CCCCC2` gave TDP1 cell noCPT 23µM*, TDP1 inh 5% and DT40 TDP1 CPT inconclusive.
`CCCCNC(=O)C1(NC(=O)Nc2ccc(C)cc2)CCCCC1` gave TDP1 cell noCPT inconclusive, TDP1 inh 10%, DT40 TDP1 CPT 7.3µM*, VP16 counter 5% and RORg inh -1%.
`O=[N+]([O-])c1cccc2c(N3CCCC3)ccnc12` gave TDP1 cell noCPT 8.2µM*, TDP1 inh -5%, DT40 TDP1 CPT 8.2µM*, VP16 counter inconclusive and RORg inh -42%.
Screening Cc1ccc(Cl)cc1NC(=O)c1cc(-c2ccc3c(c2)OCCO3)on1 returned TDP1 cell noCPT inconclusive, TDP1 inh -4% and DT40 TDP1 CPT 15µM*.
Cn1cc(SCC(=O)N2CCN(c3ccccc3)CC2)c2ccccc21 was read as TDP1 cell noCPT inconclusive, TDP1 inh 8%, DT40 TDP1 CPT 21µM*, VP16 counter 3% and RORg inh 11%.
FC(F)(F)c1cccc(N2CCN(Cc3nnc(-c4ccc5c(c4)OCO5)o3)CC2)c1 was read as TDP1 cell noCPT 16µM*, TDP1 inh 2% and DT40 TDP1 CPT inconclusive.
Screening CC(CCN1CCOCC1)c1ccccc1 (centres undefined) returned TDP1 cell noCPT 7%, DT40 TDP1 CPT -3%, VP16 counter 1% and RORg inh 15%.
`CNc1c(NC(=O)C2CCC(C)CC2)c(=O)oc2ccccc12` (centres undefined) gave TDP1 cell noCPT -2%, TDP1 inh 79µM*, DT40 TDP1 CPT -15%, VP16 counter -4% and RORg inh -26%.
O=C(N/N=C/c1cccc(Oc2ccc([N+](=O)[O-])cc2[N+](=O)[O-])c1)c1cncc(Br)c1 was read as TDP1 cell noCPT 18µM*, TDP1 inh 0%, DT40 TDP1 CPT inconclusive, VP16 counter inconclusive and RORg inh inconclusive.
Screening COc1ccc(OC)c(NC(=O)NCCN2CCN(c3ccccc3)CC2)c1 returned TDP1 cell noCPT 14%, DT40 TDP1 CPT inconclusive, VP16 counter -1% and RORg inh -18%.
For CCCCN(C(=O)c1ccc(N2CCCC2=O)cc1)c1c(N)n(CCCC)c(=O)[nH]c1=O the results were TDP1 cell noCPT -15% and DT40 TDP1 CPT 2%.
For O=C(NCC1CCCO1)c1ccc2c(=O)n(CC3CCCO3)c(SCC(=O)N3CCCC3)nc2c1 (centres undefined) the results were TDP1 cell noCPT 0.23µM*, TDP1 inh 7%, DT40 TDP1 CPT -7%, VP16 counter -4% and RORg inh 10%.
For COc1ccc(-c2cnn(-c3ccccc3)c2N)cc1OC the results were TDP1 cell noCPT 3%, TDP1 inh -2%, DT40 TDP1 CPT 2%, VP16 counter -6% and RORg inh 10%.
Screening COc1cc(CC(=O)OCC(=O)N2C(C)CCCC2C)cc(OC)c1OC (centres undefined) returned TDP1 cell noCPT -18%, DT40 TDP1 CPT inconclusive, VP16 counter 0% and RORg inh 5%.
Screening CN(Cc1c(F)cccc1Cl)C(=O)c1ccc(NC(=O)CC2SC(N3CCCC3)=NC2=O)cc1 (centres undefined) returned TDP1 cell noCPT 18µM*, TDP1 inh 0% and DT40 TDP1 CPT inconclusive.
c1ccc(-c2nc3ccccc3c3nncn23)cc1 was read as TDP1 cell noCPT inconclusive, TDP1 inh 2%, DT40 TDP1 CPT inconclusive, VP16 counter -3% and RORg inh -21%.
Screening CCCC(=O)N(CCN(Cc1ccccc1)C(=O)CCC)Cc1ccccc1 returned TDP1 cell noCPT 23µM*, TDP1 inh 4%, DT40 TDP1 CPT inconclusive, VP16 counter 0% and RORg inh 24%.
Screening O=C(COC(=O)/C(=C/c1cccs1)c1cccs1)NC(c1ccccc1)c1ccccc1 returned TDP1 cell noCPT 16µM*, TDP1 inh 3%, DT40 TDP1 CPT 16µM*, VP16 counter -16% and RORg inh -5%.
Screening O=C(CCCCn1c(=O)c2ccccc2n(Cc2cccc(Cl)c2)c1=O)NCc1ccc2c(c1)OCO2 returned TDP1 cell noCPT 12µM*, TDP1 inh 6% and DT40 TDP1 CPT inconclusive.
For CCc1ccc(C2N(c3ccc(OC)cc3)C(=O)C3CCCN32)cc1 (centres undefined) the results were TDP1 cell noCPT -16%, TDP1 inh 4%, DT40 TDP1 CPT 4%, VP16 counter -12% and RORg inh 40%.
`CCCCNC(=O)C[C@@H]1C[C@@]2(C(=O)OCC)CCC=C2N(Cc2ccccc2)C1=O` gave TDP1 cell noCPT -29% and DT40 TDP1 CPT -30%.
O=C(c1ccccc1)N1CCN(c2ncnc3sc4c(c23)CCC4)CC1 was read as TDP1 cell noCPT 23µM*, TDP1 inh 2%, DT40 TDP1 CPT 21µM*, VP16 counter inconclusive and RORg inh -52%.
O=c1[nH]c2cc3c(cc2cc1CN(Cc1cccnc1)C(=S)NCc1ccco1)OCCO3 was read as TDP1 cell noCPT inconclusive, TDP1 inh 0%, DT40 TDP1 CPT 15µM*, VP16 counter 9% and RORg inh inconclusive.
COc1ccccc1CC(=O)NCc1csc(-c2cccs2)n1 was read as TDP1 cell noCPT -7%, TDP1 inh 5%, DT40 TDP1 CPT -3%, VP16 counter -1% and RORg inh 11%.
For CCOC(=O)N1CCN(S(=O)(=O)c2ccc(F)c(C(=O)Nc3ccc(C(C)C)cc3)c2)CC1 the results were TDP1 cell noCPT 18µM*, TDP1 inh 3%, DT40 TDP1 CPT 18µM*, VP16 counter -17% and RORg inh inconclusive.
